# Assay results published in the supplement of paper PMC10037445.
# Over roughly 2,900 compounds, “NF-kB SEAP reporter activity, fold change vs agonist alone” has its median near 0.99; the highest 2% begin near 2.6. The sample holds the highest values, similar compounds and a random draw of the others, so the mix is not that of the screen.
# Experiments:
# RAW-Dual [1] = assay: NF-kB SEAP reporter activity, fold change vs agonist alone; cytotoxicity flag (confluency mask): cytotoxic (confluency <70% of control); higher = enhanced NF-kB activity
# Method in brief: (§1)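 Supernatant from RAW-Dual macrophages was read after 20 hours for IRF by QuantiLuc luminescence and for NF-κB by QuantiBlue absorbance at 620 nm. The cells (50,000 cells/well in DMEM, 384-well plates, 37 °C, 5% CO2) had received 50 nL of library stock by pin tool and, 1 h later, a PRR agonist. Reporter activity is expressed relative to agonist-alone wells as fold change, and wells were flagged cytotoxic if IncuCyte confluency was under 70% of agonist controls in both mask sets.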
# RAW-Dual [2] = assay: NF-kB SEAP reporter activity, fold change vs agonist alone; higher = enhanced NF-kB activity
# Method in brief: as §1
# RAW-Dual [3] = assay: NF-kB SEAP reporter activity, fold change vs agonist alone; cytotoxicity flag (confluency mask): not cytotoxic; higher = enhanced NF-kB activity
# Method in brief: as §1
# [4] = agonist: ODN 1826 (TLR9) 0.5 ug/mL
# [5] = agonist: Pam2CSK4 (TLR2/6) 0.1 ug/mL
# [6] = agonist: Pam3CSK4 (TLR2/1) 0.1 ug/mL
# [7] = library stock concentration (final ~1000-fold dilution): 10 mM, cytotoxicity flag (confluency mask): not cytotoxic, agonist: Imiquimod (TLR7) […]
# [8] = library stock concentration (final ~1000-fold dilution): 10 mM, cytotoxicity flag (confluency mask): not cytotoxic, agonist: MPLA (TLR4) […]
# [9] = library stock concentration (final ~1000-fold dilution): 10 mM water, cytotoxicity flag (confluency mask): not cytotoxic, agonist: Imiquimod (TLR7) […]
# [10] = library stock concentration (final ~1000-fold dilution): 10 mM water, cytotoxicity flag (confluency mask): not cytotoxic, agonist: MPLA (TLR4) […]
compound,measurement,setting,value
Cl.NCCOCCOCCNC(=O)Cc1ccc(Nc2nc(NCc3ccc(F)cc3)nc(NCC3CCCCC3)n2)cc1 (library stock concentration (final ~1000-fold dilution): 10 mM),NF-kB SEAP reporter activity,RAW-Dual [1]; agonist: LPS (TLR4) 0.1 ug/mL,0.643
same,NF-kB SEAP reporter activity,RAW-Dual [1]; [4],0.852
same,NF-kB SEAP reporter activity,RAW-Dual [1]; [5],0.738
same,NF-kB SEAP reporter activity,RAW-Dual [1]; [6],0.911
Cl.NCCOCCOCCNC(=O)Cc1ccc(Nc2nc(NCc3ccc(F)cc3)nc(NCC3CCCCC3)n2)cc1,NF-kB SEAP reporter activity,"RAW-Dual [2]; library stock concentration (final ~1000-fold dilution): 10 mM, cytotoxicity flag (confluency mask): cytotoxic (confluency <70% of control), agonist: Imiquimod (TLR7) […]",1.05
same,NF-kB SEAP reporter activity,"RAW-Dual [2]; library stock concentration (final ~1000-fold dilution): 10 mM, cytotoxicity flag (confluency mask): cytotoxic (confluency <70% of control), agonist: MPLA (TLR4) […]",1.59
O=C(Nc1nccs1)C(c1cc(F)ccc1O)N1Cc2ccccc2C1=O (stereo unspecified) (library stock concentration (final ~1000-fold dilution): 10 mM),NF-kB SEAP reporter activity,RAW-Dual [3]; agonist: LPS (TLR4) 0.1 ug/mL,0.902
same,NF-kB SEAP reporter activity,RAW-Dual [3]; [4],0.989
same,NF-kB SEAP reporter activity,RAW-Dual [3]; [5],0.865
same,NF-kB SEAP reporter activity,RAW-Dual [3]; [6],1.02
O=C(Nc1nccs1)C(c1cc(F)ccc1O)N1Cc2ccccc2C1=O (stereo unspecified),NF-kB SEAP reporter activity,RAW-Dual [2]; [7],0.944
same,NF-kB SEAP reporter activity,RAW-Dual [2]; [8],0.982
CCOC(=O)CC(=O)O (library stock concentration (final ~1000-fold dilution): 10 mM water),NF-kB SEAP reporter activity,RAW-Dual [3]; agonist: LPS (TLR4) 0.1 ug/mL,1.31
same,NF-kB SEAP reporter activity,RAW-Dual [3]; [4],1.09
same,NF-kB SEAP reporter activity,RAW-Dual [3]; [5],1.18
same,NF-kB SEAP reporter activity,RAW-Dual [3]; [6],1.03
CCOC(=O)CC(=O)O,NF-kB SEAP reporter activity,RAW-Dual [2]; [9],0.955
same,NF-kB SEAP reporter activity,RAW-Dual [2]; [10],1
CCCCOc1cc(C(=O)NCCN(CC)CC)c2ccccc2n1.Cl,NF-kB SEAP reporter activity,RAW-Dual [2]; [7],1.57
same,NF-kB SEAP reporter activity,RAW-Dual [2]; [8],1.01
CCCCOc1cc(C(=O)NCCN(CC)CC)c2ccccc2n1.Cl (library stock concentration (final ~1000-fold dilution): 10 mM),NF-kB SEAP reporter activity,RAW-Dual [3]; agonist: LPS (TLR4) 0.1 ug/mL,0.994
same,NF-kB SEAP reporter activity,RAW-Dual [3]; [4],0.959
same,NF-kB SEAP reporter activity,RAW-Dual [3]; [5],0.866
same,NF-kB SEAP reporter activity,RAW-Dual [3]; [6],1.09
CN1CCOC(c2ccccc2)c2ccccc2C1.Cl (stereo unspecified) (library stock concentration (final ~1000-fold dilution): 10 mM water),NF-kB SEAP reporter activity,RAW-Dual [3]; agonist: LPS (TLR4) 0.1 ug/mL,1.36
same,NF-kB SEAP reporter activity,RAW-Dual [3]; [4],0.943
same,NF-kB SEAP reporter activity,RAW-Dual [3]; [5],1.05
same,NF-kB SEAP reporter activity,RAW-Dual [3]; [6],0.969
CN1CCOC(c2ccccc2)c2ccccc2C1.Cl (stereo unspecified),NF-kB SEAP reporter activity,RAW-Dual [2]; [9],1.12
same,NF-kB SEAP reporter activity,RAW-Dual [2]; [10],1.03
COc1ccc(S(=O)(=O)N(C(C)=O)c2ccccc2/C=C/c2cc[n+]([O-])cc2)cc1,NF-kB SEAP reporter activity,RAW-Dual [2]; [7],2.17
same,NF-kB SEAP reporter activity,RAW-Dual [2]; [8],1.61
COc1ccc(S(=O)(=O)N(CCO)c2ccccc2CN(C)CC=Cc2ccc(Cl)cc2)cc1 (library stock concentration (final ~1000-fold dilution): 10 mM),NF-kB SEAP reporter activity,RAW-Dual [3]; agonist: LPS (TLR4) 0.1 ug/mL,0.958
same,NF-kB SEAP reporter activity,RAW-Dual [3]; [4],0.257
same,NF-kB SEAP reporter activity,RAW-Dual [3]; [5],0.537
same,NF-kB SEAP reporter activity,RAW-Dual [3]; [6],0.372
COc1ccc(S(=O)(=O)N(CCO)c2ccccc2CN(C)CC=Cc2ccc(Cl)cc2)cc1,NF-kB SEAP reporter activity,RAW-Dual [2]; [7],0.802
same,NF-kB SEAP reporter activity,RAW-Dual [2]; [8],1.07
COc1ccc(S(=O)(=O)N(C(C)=O)c2ccccc2/C=C/c2cc[n+]([O-])cc2)cc1 (library stock concentration (final ~1000-fold dilution): 10 mM),NF-kB SEAP reporter activity,RAW-Dual [3]; agonist: LPS (TLR4) 0.1 ug/mL,1.85
same,NF-kB SEAP reporter activity,RAW-Dual [3]; [4],2.59
same,NF-kB SEAP reporter activity,RAW-Dual [3]; [5],1.94
same,NF-kB SEAP reporter activity,RAW-Dual [3]; [6],1.43
C=C1C(CO)C(O)CC1n1cnc2c(=O)nc(N)[nH]c21 (stereo unspecified),NF-kB SEAP reporter activity,RAW-Dual [2]; [8],1.07
C=C1C(CO)C(O)CC1n1cnc2c(=O)nc(N)[nH]c21 (stereo unspecified) (library stock concentration (final ~1000-fold dilution): 10 mM),NF-kB SEAP reporter activity,RAW-Dual [3]; agonist: LPS (TLR4) 0.1 ug/mL,1.32
same,NF-kB SEAP reporter activity,RAW-Dual [3]; [4],0.996
same,NF-kB SEAP reporter activity,RAW-Dual [3]; [5],1.37
same,NF-kB SEAP reporter activity,RAW-Dual [3]; [6],0.846
CNC1C(O)C(OC2C(NC(=O)C(O)CN)CC(N)C(OC3OC(CN)C(O)C(O)C3O)C2O)OCC1(C)O.O=S(=O)(O)O (stereo unspecified) (library stock concentration (final ~1000-fold dilution): 10 mM water),NF-kB SEAP reporter activity,RAW-Dual [3]; agonist: LPS (TLR4) 0.1 ug/mL,1.03
same,NF-kB SEAP reporter activity,RAW-Dual [3]; [4],1.09
same,NF-kB SEAP reporter activity,RAW-Dual [3]; [5],1.3
same,NF-kB SEAP reporter activity,RAW-Dual [3]; [6],1.14
CNC1C(O)C(OC2C(NC(=O)C(O)CN)CC(N)C(OC3OC(CN)C(O)C(O)C3O)C2O)OCC1(C)O.O=S(=O)(O)O (stereo unspecified),NF-kB SEAP reporter activity,RAW-Dual [2]; [9],0.944
same,NF-kB SEAP reporter activity,RAW-Dual [2]; [10],1.01
COc1ccc(C(NC(=O)c2cnc(-c3cccnn3)nc2O)c2ccc(OC)cc2)cc1,NF-kB SEAP reporter activity,RAW-Dual [2]; [7],0.974
same,NF-kB SEAP reporter activity,RAW-Dual [2]; [8],1.03
COc1ccc(C(NC(=O)c2cnc(-c3cccnn3)nc2O)c2ccc(OC)cc2)cc1 (library stock concentration (final ~1000-fold dilution): 10 mM),NF-kB SEAP reporter activity,RAW-Dual [3]; agonist: LPS (TLR4) 0.1 ug/mL,2.9
same,NF-kB SEAP reporter activity,RAW-Dual [3]; [4],0.861
same,NF-kB SEAP reporter activity,RAW-Dual [3]; [5],0.898
same,NF-kB SEAP reporter activity,RAW-Dual [3]; [6],1.02
O=C(O)c1ccc(Br)c(O)c1,NF-kB SEAP reporter activity,RAW-Dual [2]; [8],1.11
O=C(O)c1ccc(Br)c(O)c1 (library stock concentration (final ~1000-fold dilution): 10 mM),NF-kB SEAP reporter activity,RAW-Dual [3]; agonist: LPS (TLR4) 0.1 ug/mL,1.11
same,NF-kB SEAP reporter activity,RAW-Dual [3]; [4],0.975
same,NF-kB SEAP reporter activity,RAW-Dual [3]; [5],1.09
same,NF-kB SEAP reporter activity,RAW-Dual [3]; [6],0.729
O=C(/C=C/c1ccc(O)c(O)c1)O[C@@H]1CC(O)(C(=O)O)C[C@@H](OC(=O)/C=C/c2ccc(O)c(O)c2)C1O (stereo partly specified) (library stock concentration (final ~1000-fold dilution): 10 mM),NF-kB SEAP reporter activity,RAW-Dual [3]; agonist: LPS (TLR4) 0.1 ug/mL,1.24
same,NF-kB SEAP reporter activity,RAW-Dual [3]; [4],1.04
same,NF-kB SEAP reporter activity,RAW-Dual [3]; [5],1.11
same,NF-kB SEAP reporter activity,RAW-Dual [3]; [6],1.18
O=C(/C=C/c1ccc(O)c(O)c1)O[C@@H]1CC(O)(C(=O)O)C[C@@H](OC(=O)/C=C/c2ccc(O)c(O)c2)C1O (stereo partly specified),NF-kB SEAP reporter activity,RAW-Dual [2]; [7],0.841
same,NF-kB SEAP reporter activity,RAW-Dual [2]; [8],1.01
CC(C)NC(=O)C1CCC(n2c(=NC(=O)c3ccc(F)cc3)[nH]c3ccc(CN4CCC(C(C)(C)O)CC4)cc32)CC1 (stereo unspecified),NF-kB SEAP reporter activity,RAW-Dual [2]; [7],1.44
same,NF-kB SEAP reporter activity,RAW-Dual [2]; [8],0.822
CC(C)NC(=O)C1CCC(n2c(=NC(=O)c3ccc(F)cc3)[nH]c3ccc(CN4CCC(C(C)(C)O)CC4)cc32)CC1 (stereo unspecified) (library stock concentration (final ~1000-fold dilution): 10 mM),NF-kB SEAP reporter activity,RAW-Dual [3]; agonist: LPS (TLR4) 0.1 ug/mL,1.17
same,NF-kB SEAP reporter activity,RAW-Dual [3]; [4],0.713
same,NF-kB SEAP reporter activity,RAW-Dual [3]; [5],1.24
same,NF-kB SEAP reporter activity,RAW-Dual [3]; [6],2.16
